Autofluor counter: flagged as autofluorescent in microsphere protease counterscreen; fluorescence intensity (test concentration not listed); 3.1% of 360,000 active; compound autofluorescence counterscreen, microsphere flow cytometry; hits give high values; in the data active means fluorescence intensity above about 16000; inconclusive means no clear call, values can overlap the other calls
SSB-PriA inh: inhibitors of Klebsiella pneumoniae PriA binding to SSB C-terminal tail, primary screen, biochemical, AlphaScreen; PriA–SSB C-terminal tail interaction (Klebsiella pneumoniae); AlphaScreen SSBct-PriA binding, biotinylated peptide; inhibition, % at 33 µM; 0.6% of 430,000 active; in the data active means inhibition mostly above about 37%, no sharp cut-off; inactive means mostly below about 20%
BoNT-A LC inh2: BoNT/A light chain protease inhibitors, primary screen, biochemical, flow cytometry, MLPCN library; inhibition, % at 10 µM; 0.17% of 360,000 active; multiplex microsphere protease substrate cleavage; Botulinum neurotoxin type A light chain protease (Clostridium botulinum A str. ATCC 3502)
Anthrax LF prot: Bacillus anthracis LF protease inhibitors, primary screen, biochemical, multiplex microsphere, MLPCN library | Lethal factor (Bacillus anthracis), P15917 | multiplex microsphere protease cleavage assay | inhibition, % at 10 µM | 0.12% of 360,000 active
Target sequence (P15917 whole entry, looked up): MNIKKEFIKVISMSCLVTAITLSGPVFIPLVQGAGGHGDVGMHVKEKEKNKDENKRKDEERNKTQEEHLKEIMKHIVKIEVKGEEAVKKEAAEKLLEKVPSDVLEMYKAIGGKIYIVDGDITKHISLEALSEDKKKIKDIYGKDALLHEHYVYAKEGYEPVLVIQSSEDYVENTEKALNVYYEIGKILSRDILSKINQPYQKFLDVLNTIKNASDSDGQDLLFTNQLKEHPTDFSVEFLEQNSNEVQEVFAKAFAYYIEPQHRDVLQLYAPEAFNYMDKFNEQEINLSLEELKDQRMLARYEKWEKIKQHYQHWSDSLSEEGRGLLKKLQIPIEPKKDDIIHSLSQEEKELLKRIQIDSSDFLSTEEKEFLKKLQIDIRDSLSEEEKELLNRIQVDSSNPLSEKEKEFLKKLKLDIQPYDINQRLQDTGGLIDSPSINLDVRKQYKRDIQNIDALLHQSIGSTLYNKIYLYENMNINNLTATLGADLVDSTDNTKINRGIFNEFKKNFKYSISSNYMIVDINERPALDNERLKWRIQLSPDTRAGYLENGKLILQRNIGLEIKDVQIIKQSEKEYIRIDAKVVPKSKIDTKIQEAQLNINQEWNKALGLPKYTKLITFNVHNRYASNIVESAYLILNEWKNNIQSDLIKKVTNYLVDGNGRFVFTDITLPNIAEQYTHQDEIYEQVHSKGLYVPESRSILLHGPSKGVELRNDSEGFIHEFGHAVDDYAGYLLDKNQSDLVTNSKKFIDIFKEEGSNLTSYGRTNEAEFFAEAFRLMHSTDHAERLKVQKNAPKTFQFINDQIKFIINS
BoNT-F LC inh: BoNT/F light chain protease inhibitors, primary screen, biochemical, flow cytometry, MLPCN library | Botulinum neurotoxin type F light chain protease (Clostridium botulinum) | Multiplex microsphere protease cleavage assay | inhibition, % at 10 µM | 0.22% of 360,000 active | AID 588497, 2011; in the data active means inhibition above about 35%, passing the limit was not always enough; inconclusive means no clear call, values can overlap the other calls
Hits are given with their value; – = inactive; ? = inconclusive; · = no result given; + = active, no number; ! = not active in a repeat. Most compounds without a hit are left out; they make up all but 3.1% or so of the library. Unless noted, no stated cut-off is given here; in the data, active means inhibition above about 30%; inconclusive means no clear call, values can overlap the other calls; inactive means below that.

SMILES | Autofluor counter | SSB-PriA inh | BoNT-A LC inh2 | Anthrax LF prot | BoNT-F LC inh
O=C(CN(CCc1ccccc1)Cc1ccccc1)Oc1ccccc1P(=O)(O)O | – | 91.8 | – | – | –
COc1ccccc1CN1C(=O)CN(C2CCCC2)C(=O)C1c1ccc(F)cc1 (stereo not drawn) | 16593 | – | ? | – | –
C=CCn1c(Cc2cccs2)nnc1SCC(=O)Nc1ccc(OC)cc1 | 16196 | – | – | – | –
Cc1nc(-n2cccc2)sc1C(=O)N1CCCC(c2nnc(-c3ccsc3)o2)C1 (stereo not drawn) | · | – | · | · | ·
CCc1ccc(C(O)c2ncc(-c3cccc(C(F)(F)F)c3)[nH]2)cc1 (stereo not drawn) | – | · | – | – | –
NS(=O)(=O)c1ccc(CNC(=O)/C=C/c2ccc(Cl)c(Cl)c2)cc1 | – | – | – | – | –
COc1ccc(NC(=O)CN(c2ccc(C)cc2)S(=O)(=O)c2c(C)nn(C)c2C)cc1OC | 22939 | – | – | – | –
O=C(C1CC(=O)N(C2CCCC2)C1)N1CCN(c2ccccc2)CC1 (stereo not drawn) | – | – | – | – | –
O=C(NCCCn1ccnc1)c1ccco1 | 24362 | – | – | – | –
CCC(CC)C(=O)Nc1cccc(C(=O)NCCc2ccccc2)c1 | – | – | – | – | –
COc1cc(/C=N/NC(=O)CSc2cccc3cccnc23)cc(OC)c1OC | · | + | · | · | ·
Cn1cccc(C(=O)N2CCN(c3nc(-c4ccsc4)cs3)CC2)c1=O | · | – | · | · | ·
O=C(CCc1cccc(Cl)c1)N1CC(n2ccnn2)C1 | · | – | · | · | ·
c1cncc(Nc2nc(-c3cccnc3)cs2)c1 | – | – | – | – | –
CCN(CC)C(=O)CN(c1ccc2c(c1)OCO2)S(C)(=O)=O | – | – | – | – | –
COc1ccc(OC)c(NC(=O)Cc2coc3ccc(C)cc23)c1 | – | – | – | – | –
CSc1nnc(-c2cnccn2)n1C | 23864 | – | – | – | –
Cc1nnc2sc(SCC(=O)Nc3ccc(C(F)(F)F)cc3)nn2c1=O | · | – | · | · | ·
O=C(Nc1ccc2c(c1)OCCO2)C1CCCN(c2cc(C3CC3)ncn2)C1 (stereo not drawn) | · | – | · | · | ·
Cn1c(=NC(=O)c2ccno2)sc2ccc3ccccc3c21 | · | – | · | · | ·
CCN(CC)S(=O)(=O)c1ccc(S(=O)(=O)N(CC(=O)Nc2ccccc2)CC2CCCO2)cc1 (stereo not drawn) | 17027 | – | – | – | –
COc1ccc(-n2c(CNc3ccc(C)cc3)nnc2SCC(=O)Nc2nc(-c3ccccc3)cs2)cc1 | 24302 | – | ? | – | –
Cc1cc2oc(C(=O)N(Cc3ccccc3)C3CCS(=O)(=O)C3)cc(=O)c2cc1Cl (stereo not drawn) | 19953 | – | – | – | –
O=C(CCc1csc(NC(=O)c2ccc(=O)[nH]c2)n1)NC1CCCC1 | · | – | · | · | ·
CCc1nnc(NC(=O)CSc2nc(N)c(NC(=O)c3ccc(OC)c(OC)c3)c(=O)[nH]2)s1 | · | – | · | · | ·
SMILES | Autofluor counter | SSB-PriA inh | BoNT-A LC inh2 | Anthrax LF prot | BoNT-F LC inh
O=C(NCc1ccccc1)C1CCCN(C(=O)Nc2ccccc2)C1 (stereo not drawn) | 20689 | – | ? | – | –
C/C(=N/NC(=O)Cn1nnc2ccccc21)c1ccccc1 | · | – | · | · | ·
c1ccc(-n2c(SCc3nc(-c4cccs4)no3)nnc2-c2ccco2)cc1 | – | 87.3 | – | – | –
CCC(=O)N(CCc1ccccc1)Cc1cc2cc3c(cc2[nH]c1=O)OCO3 | 21744 | – | – | – | –
CCOc1ccc(-c2nc(C#N)c(N3CCCCCC3)o2)cc1 | – | 93 | – | – | –
Cc1cccnc1NC(=O)c1cc(N2CCCCC2)ncn1 | · | – | · | · | ·
CCN(CC)C(=O)c1sc(NC(=O)c2ccncc2)c(C(=O)OC)c1C | – | 65 | – | – | –
COc1ccccc1-c1cn2nnc(C(=O)NCc3c(C)noc3C)c2c(=O)[nH]1 | · | 25 | · | · | ·
Cc1cccc(C)c1N=C1NN=C(c2ccccc2F)CS1 | – | – | – | – | –
CCOc1ccc(-c2nc(C#N)c(N3CCN(CC)CC3)o2)cc1 | 19650 | – | ? | – | –
CC(C)(C)NC(=O)CN(C(=O)CS(=O)CC(=O)Nc1ccc(F)cc1)c1cccc(F)c1 (stereo not drawn) | – | – | – | – | –
COC(=O)CSc1nnc2n1C(C)(C)Cc1ccccc1-2 | 16446 | – | – | – | –
CCOC(=O)c1c(C)[nH]c(C)c1C(=O)COC(=O)[C@@H](NC(=O)c1ccccc1OCC)C(C)C | 23944 | – | – | – | –
Clc1cccc(N2CCNCC2)n1 | – | – | – | – | –
O=C1c2ccccc2C(=O)N1Cc1ccc2c(c1)OCO2 | – | – | – | – | –
Cc1cc(Cl)ccc1OCC(=O)Nc1cccc(S(=O)(=O)NC2=NCCCCC2)c1 | – | – | – | – | –

Screens from PubChem BioAssay.
